TROY NFkB inh: inhibitors of TROY-dependent NF-kB signaling. Q293 LMP1-TROYcd NF-kB luciferase reporter, 4 h. inhibition, % at 10 µM. 360,000 tested, 0.98% active;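 active = compounds whose plate-normalised and pattern-corrected inhibition of the luciferase reporter signal at the single screening dose is 50% or more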
HSP90 inh: HSP90 refolding inhibition in rabbit reticulocyte lysate | luciferase refolding luminescence, 3 h | inhibition, % at 5.6 µM | 290,000 tested, 0.91% active | AID 1789;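 active = inhibition above the screen-wide mean plus 3 SD, computed separately per campaign, cut at about 16% in these data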;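 also: 0% = DMSO wells and 100% = 60 µM geldanamycin wells; inhibitors lower the luminescence because luciferase stays unfolded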
PPC-1+TRAIL kill: kills PPC-1 cancer cells in the presence of TRAIL; cell killing (% activity), % at 4 µM or 5 µM; 220,000 tested, 0.41% active; PPC-1 cells + TRAIL, ATPLite viability luminescence;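 active = cell killing above 50% in the first pass at 4 µM, then a duplicate retest at 5 µM averaging 50% or more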;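 also: plate controls were cells with TRAIL plus DMSO for no effect and medium-only wells lacking cells for full effect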
TRAIL sens C8: sensitizes caspase-8 expressing cells to TRAIL. NB7+C8 cells + TRAIL, ATPlite viability luminescence. inhibition (viability loss, TRAIL sensitization), % at 10 µM. 360,000 tested, 1% active;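 active = compounds causing at least 50% loss of cell viability in the single-dose screen, relative to plate controls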
TWEAK Fn14 block: TWEAK-Fn14 signaling inhibition. TWEAK-stimulated Fn14 reporter cells, luciferase luminescence, 8 h. inhibition, % at 10 µM. 360,000 tested, 2% active; in the data active = inhibition above about 50%
Platelet DG rel: platelet dense granule release activity; inhibition, %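 (compounds screened at 7.5 µM in platelet-rich plasma)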; human platelet-rich plasma, SFLLRN dense granule ATP release, luminescence; 300,000 tested, 0.22% active;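 active = mean replicate score, as percent of positive control, at or above 50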
HSP90 confirm: HSP90 inhibition, confirmation assay; shares compounds with HSP90 inh; rabbit reticulocyte lysate, luciferase refolding luminescence, 3 h; inhibition, % at 5.9 µM; 2,300 tested, 64% active; in the data active = inhibition above about 18%;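 also: 0% = vehicle wells and 100% = reference inhibitor wells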
FLuc counter: blocks native firefly luciferase in HSP90 counter-screen | shares compounds with HSP90 inh | purified native firefly luciferase, luminescence | inhibition, % at 5.9 µM | 2,300 tested, 48% active;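 active = inhibition above the mean inhibition of all tested sample wells plus 3 SD, cut at about 10% in these data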;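 also: 0% = DMSO with luciferase and 100% = wells lacking luciferase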
Target sequence (P08659 whole entry, looked up): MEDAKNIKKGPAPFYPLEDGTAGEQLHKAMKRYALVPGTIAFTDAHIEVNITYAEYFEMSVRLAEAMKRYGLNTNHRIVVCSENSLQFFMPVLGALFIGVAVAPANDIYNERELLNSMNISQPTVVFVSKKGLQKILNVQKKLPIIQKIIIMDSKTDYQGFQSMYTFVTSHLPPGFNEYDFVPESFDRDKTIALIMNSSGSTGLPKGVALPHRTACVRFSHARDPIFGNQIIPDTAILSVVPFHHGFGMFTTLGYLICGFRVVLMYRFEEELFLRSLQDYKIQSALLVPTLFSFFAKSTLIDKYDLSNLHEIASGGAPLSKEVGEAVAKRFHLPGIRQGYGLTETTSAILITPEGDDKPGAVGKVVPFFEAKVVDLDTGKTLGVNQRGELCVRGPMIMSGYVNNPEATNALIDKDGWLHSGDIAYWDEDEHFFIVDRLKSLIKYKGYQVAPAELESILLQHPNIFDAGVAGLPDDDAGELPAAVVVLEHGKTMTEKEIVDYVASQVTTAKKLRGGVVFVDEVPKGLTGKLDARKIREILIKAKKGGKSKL
An asterisk follows results filed as active; . = no result shown. This is a sample that favours compounds with a hit; in the whole collection about 3.5% have one here.

SMILES | TROY NFkB inh | HSP90 inh | PPC-1+TRAIL kill | TRAIL sens C8 | TWEAK Fn14 block | Platelet DG rel | HSP90 confirm | FLuc counter
CCC1CCCCN1C(=O)COC(=O)COc1ccc(Br)cc1 (stereo not drawn) | 10 | . | . | -7 | 17 | . | . | .
CC(=O)Nc1ccc2c(c1)nc(CCN1CCN(c3ccccn3)CC1)n2C | 3 | -4 | . | 7 | -19 | 0 | . | .
COc1cccc(-c2cc3nc4c(c(NCC(C)(C)CN(C)C)n3n2)CCCC4)c1 | 81* | 46* | . | 12 | 61* | -3 | 44* | 3
COc1cccc(OCc2cc(/C=N/Nc3ccc(C(=O)O)cc3)ccc2OC)c1 | -10 | 55* | -15 | 0 | 3 | 65* | 66* | 56*
CCN(CC)CCOc1c(Br)ccc2c1sc1nc3n(c(=O)c12)CCC3 | -35 | -1 | 1 | -7 | -30 | -4 | . | .
COc1ccc(NC(=O)c2[nH]c(C)c(C(C)=O)c2C)cc1 | -31 | -2 | -7 | 11 | -9 | -4 | . | .
CN(C1CCCCC1)S(=O)(=O)c1ccc(SCC(=O)C(C)(C)C)nc1 | 5 | . | . | 0 | -6 | . | . | .
COc1ccc(C(=O)C(=NNc2ccccc2)c2ccc(OC)cc2)cc1 | -2 | . | . | -9 | 16 | . | . | .
O=C(CCS(=O)(=O)c1ccc(F)cc1)Nc1nc(-c2ccccn2)cs1 | 3 | -4 | . | 12 | 12 | 2 | . | .
COc1ccc(NC(=O)c2cccnc2)cc1 | -2 | 23* | . | 3 | 4 | -4 | -8 | -9
O=C(NCCCN1CCOCC1)c1ccc(CS(=O)(=O)c2ccc(Br)cc2)o1 | -14 | -2 | 27 | 14 | 15 | 2 | . | .
O=C(NCc1ccncc1)[C@@H]1CCCN1C(=O)[C@H]1CCCN1 | -7 | . | . | -1 | -4 | . | . | .
CC1CCN(c2c([N+](=O)[O-])nn(-c3ccc4c(c3)OCCO4)[n+]2[O-])CC1 | 20 | 17* | 3 | -6 | 45 | -6 | 14 | -5
Cc1ccccc1OCC(=O)N(Cc1ccco1)c1c(N)n(Cc2ccccc2)c(=O)[nH]c1=O | -15 | . | . | -7 | 14 | . | . | .
COc1ccc(C[C@H]2CN3C(=NC[C@@H]3C(C)C)N2CCNC(=O)c2ccc(C)c(Br)c2)cc1 | -9 | 18* | 16 | 31 | -9 | -3 | 3 | -7
N/C(=N\OC(=O)/C=C/c1ccccc1)c1ccccn1 | 47 | 19* | 12 | 10 | 56* | 33 | 15 | 73*
Cc1sc2nc3c4ccccc4c(NCc4ccco4)nn3c(=O)c2c1C | -30 | 79* | 25 | 8 | 64* | . | 6 | -17
CCN(CCO)C(=O)c1ccc2nc(Cc3cccc(Cl)c3)oc2c1 | 4 | 2 | . | 24 | -17 | 0 | . | .
O=C(NCc1ccccc1F)C1CCCN(C(=O)Nc2ccc(F)cc2)C1 (stereo not drawn) | 20 | 0 | . | 5 | -11 | 5 | . | .
O=C(O)c1ccc(/C=N/Nc2ccc(F)cc2F)cc1 | -25 | 46* | 27 | 7 | 39 | 44 | 78* | 58*
Cc1nccn1CC(=O)c1ccccc1 | 2 | . | . | -13 | -14 | . | . | .
Cc1c(N=Cc2nc3ccccc3n2C)c(=O)n(-c2ccccc2)n1C | 64* | 32* | 15 | -13 | 62* | 15 | 37* | 26*
Cc1cccc(C)c1NC(=O)/C(C#N)=C/c1ccc(-c2ccc(C(=O)O)cc2)o1 | -86 | 34* | . | 4 | 9 | 0 | 36* | -9
Cc1cc(C(=O)Nc2ccc3c(c2)OCO3)cs1 | -46 | 20* | 48 | 36 | 18 | 7 | 12 | -14
C=CCn1c2ccccc2c(=O)c2cc(C#CC3(O)CCCCC3)ccc21 | 70* | 19* | . | 81* | 2 | -4 | 27* | 5
SMILES | TROY NFkB inh | HSP90 inh | PPC-1+TRAIL kill | TRAIL sens C8 | TWEAK Fn14 block | Platelet DG rel | HSP90 confirm | FLuc counter
O=C(NC(c1ccc(Cl)cc1)c1cnccn1)C1CCN(Cc2cccc(C(F)(F)F)c2)CC1 (stereo not drawn) | 0 | . | . | 14 | 6 | . | . | .
O=C(CSc1nc(-c2ccccc2)nc2ccccc12)Nc1nccs1 | 4 | 22* | 22 | -7 | -19 | -8 | 6 | 2
CCN(CC)C(=S)Oc1c(Cl)cccc1Cl | 3 | -4 | -1 | -16 | 5 | -1 | . | .
Cc1c(S(=O)(=O)Nc2ccc3c(c2)OCCO3)cnn1C | 0 | -2 | -8 | -3 | 37 | 2 | . | .
CCc1ccc(C(=O)/C=C/c2cnn(C)c2C)s1 | 67* | 35* | 29 | 25 | 60* | 7 | 26* | 52*
COc1ccc(NC(=S)Nc2ccccn2)cc1 | -92 | 26* | 10 | -1 | -4 | 15 | -9 | -18
O=C(Nc1cccc(F)c1)c1c(F)c(F)c(F)c(F)c1F | -7 | 2 | 29 | -1 | 11 | -4 | . | .
O=C(Nc1cccc(-c2nc3ncccc3o2)c1)c1sc2ccccc2c1Cl | -22 | 20* | 29 | -8 | -38 | 1 | -6 | -16
O=C(Nc1nc2ccccc2[nH]1)c1ccc(OC(F)F)cc1 | 5 | 37* | . | 83* | -1 | 24 | 58* | 53*
CCCc1nc2c(=O)n(C)c(=O)nc-2n(C)n1 | 90* | 75* | 43 | 96* | 104* | . | 83* | 85*
Cc1cc(C)c(C#N)c(SCc2nnc(-c3ccccc3)o2)n1 | 90* | 67* | 72* | 69* | 100* | 3 | 58* | 33*
O=C(Nc1ccc2nc3n(c(=O)c2c1)CCCC3)c1cccc([N+](=O)[O-])c1 | -57 | 0 | 14 | 23 | -15 | 17 | . | .
O=C(NCc1cccnc1)c1csc([C@@H]2C[C@H](O)[C@@H](CO)O2)n1 | -2 | . | . | -6 | 1 | . | . | .
O=c1[nH]c(CN2CCCCC2)ccc1O | 2 | . | . | -2 | -6 | . | . | .
CCOC(=O)c1csc(COc2ccc(OC)cc2)n1 | -15 | 20* | 10 | 6 | -29 | -9 | 52* | -13
CCCc1sc(N/N=C/c2ccccn2)nc1-c1ccc(F)cc1 | -9 | 64* | -4 | 5 | -20 | 4 | -2 | -11
COC(=O)c1cn[nH]c1NC(=S)Nc1ccc(Cl)c(Cl)c1 | 73* | 37* | 17 | 18 | 69* | -1 | 44* | 44*
COC(=O)c1ccccc1OCCCOc1ccc(C=O)cc1OC | 34 | 60* | 13 | 8 | 53* | -9 | 70* | -10
COc1cc(-c2cc(NC(C)=O)c3ncc(-c4ccccc4)n3c2)cc(OC)c1OC | -7 | . | . | 3 | 29 | . | . | .
Cc1ccc(CNC(=O)C2CCCC2)cc1 | -22 | . | . | -25 | -22 | 15 | . | .
